The record followed here is the supplement of paper PMC6555819.

The test system of this test is VDR homodimer (NR concentration 270 nM). Nature of the test: PBM binding z-score (relative to random genomic background probes); higher = stronger binding; sequences stand for … in GC…GCGATTGACAGCGTAGAATGAAGG
The gist of the method: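 On custom Agilent 4×180K arrays, double-stranded probes with 34-nt variable regions carried direct-repeat seeds, single-nucleotide variants, half-site ablations or random human genomic background. Ligand-free nuclear receptor dimers were applied for 1 h, and binding was read with antibodies against each partner (one per run). Binding z-scores come from regression-normalized fluorescence, with the random background probes as reference.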
CCGAGTAGGTTACGAGCGGGCATTCAGTGCGAAT: the PBM binding z-score was -0.206. In the case of CCGAGTAGGTTACGAGGGGGCATTAAGTGCGAAT, the PBM binding z-score is 3.56. The same measure for ATATGTAGGCTAGGGTCATTCAGAAAGTAGGGAA: 2.49; for CTCGAAAGGTCGGTTGAGGTCAGTATACGGATAA: 3.44; for CGAACTAGGTCACCAGGACAGTCAAGAGGTTGGA: 0.612. The result for TCATATAGGTGAAAGGTGAAAGTCGGTGTGGTAA reads 0.0995.

In the case of ATATGTAGCTTAAGGGTCATTCAGGTTGGTTCGC, the PBM binding z-score turned out to be 4.07.

GCTGCTAGGTCAGGTTGGTCAGCTAACGGGTACG returned a PBM binding z-score of 0.466.

The sequence ATACGTAGGTTACATCCGGGTCATTCAGGCTATG returned a PBM binding z-score of 2.66. For the sequence CTATGTAGGTTAAGGAGGTCATTCAGTTTGAAAG, the PBM binding z-score was found to be 4.47. CTATGAAGGTTAAGGGGGTCATTCAGTTTGAAAG registered a PBM binding z-score of 6.88. The result for CGAACTAGGTCACCCGGACAGTGAAGAGGTTGGA reads 1.13; that for TAGCCTAGGTCATAGGCCAGTATACCACGCGAAC, 0.651. The same measure for TCGAGTAGGTTACGGGGGCGTTCAGGGATGAAGA: 3.52; for CGAACTAGGTCAAATGACAGTGAAAGGCGACGTA: 0.337. The same measure for ATATGGAGGTTAAGGGTCATTCAGGTTGGTTCGC: 5.63. CCTACTGGGCCAAGCTCATTGATCAGTCAAAGCA showed a PBM binding z-score of -0.851.

AGTCAAAGTTCATCAAGGTAACGTAAGATATGCT returned a PBM binding z-score of 4.97. Regarding ACAGACAGGTGAGTGAAGGTCACTCAGCTGGACG, the PBM binding z-score came to 0.819.

TCGAGTAGGTTACGGGGGCCTTCAGGGATGAAGA: the PBM binding z-score turned out to be 0.302. The result for CAAACTAGGTCACCGGAAAGTCAAAGTCCGCATG reads 0.741. The result for CGAACTAGGTCAACAGGACAGTGAAGAGGTTGGA reads 0.504.
